Source: PubChem BioAssay
Compounds with a hit are over-represented: about 1.1% of the library has one in this group of screens.
PfHsp40 rescue – restores yeast growth despite PfHsp40 toxicity; S. cerevisiae expressing PfHsp40, growth rescue, ATP luminescence; growth rescue, % at 12.5 µM; hit rate 0.68% among 340,000; in the data active = growth rescue above about 28%, passing the limit was not always enough; inconclusive = no clear call, values can overlap the other calls;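 also: yeast W303a lacking pdr1 and pdr3 grown in galactose medium; growth measured after three days at 30 °C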
BioA inh – BioA (M. tuberculosis) enzyme inhibition; hit rate 0.096% among 360,000; purified M. tuberculosis BioA enzyme, plate reader; inhibition, % at 9.99 µM; AID 602481; in the data active = inhibition above about 40%; inconclusive = no clear call, values can overlap the other calls
Yp Topo-I inh – blocks Yersinia pestis topoisomerase I activity. hit rate 0.064% among 360,000. activity, % at 10 µM. AID 504884. Y. pestis Topo-I cleavage product accumulation, plate reader; in the data active = activity above about 50%, passing the limit was not always enough; inconclusive = no clear call, values can overlap the other calls
FadD28 FP inh – inhibitors of Mycobacterium tuberculosis FadD28 bisubstrate binding; FadD28 bisubstrate probe binding, fluorescence polarization; inhibition, % at 12.5 µM; hit rate 0.22% among 360,000; AID 588549; in the data active = inhibition above about 8.5%, passing the limit was not always enough; inconclusive = no clear call, values can overlap the other calls
PrP UTR inh – inhibition of PrP 5' UTR reporter expression; cell-based PrP 5' UTR mRNA reporter, plate reader; inhibition, % (test concentration not listed); hit rate 0.35% among 340,000; AID 488862; in the data active = inhibition above about 52%; also: 0 = median of the neutral control wells
* marks the source's active call; other numbers are inactive results; ? = inconclusive; . = no result given.

SMILES	PfHsp40 rescue	BioA inh	Yp Topo-I inh	FadD28 FP inh	PrP UTR inh
N#Cc1c(Nc2ccccc2)[n+]([O-])c2ccc(Cl)cc2[n+]1[O-]	68.7*	.	-7.1	-1.0	11.7
O=C(Cn1c(=O)oc2ccccc21)Nc1ccc(S(=O)(=O)N2CCCCC2)cc1	-0.1	0.4	-4.5	0.9	8.8
CC(C)CC(=O)/C(=C/c1ccc(N(C)C)cc1)n1cncn1	-1.2	1.6	-2.8	-0.1	-3.3
CN(CCOc1ccc(Cl)c(Cl)c1)Cc1ccccc1	36.1*	3.0	14.8	-2.1	-21.0
COCCNC(=O)C[C@H]1CC[C@H]2[C@H](COc3ccc(NC(=O)c4cc(C)on4)cc3C(=O)N2C)O1	.	-0.2	.	.	.
C[C@@H]1CCCCO[C@@H](CN(C)S(=O)(=O)c2ccc(Cl)cc2)[C@@H](C)CN([C@@H](C)CO)C(=O)c2cc(NC(=O)Nc3ccccc3)ccc2O1	.	-3.2	.	.	.
O=[N+]([O-])c1ccc(O)c(C=NN2CCCCC2)c1	.	-0.6	-2.3	-2.4	.
O=C(CCSc1nnc(-c2ccncc2)o1)Nc1cccc(Cl)c1	-0.1	.	-12.5	-2.4	-15.7
Cc1cc(C2=NNC(=NC3CCCCC3)SC2)c(C)n1-c1c(C)n(C)n(-c2ccccc2)c1=O	-1.5	-0.7	-3.8	-1.4	-29.2
O=C1C2ON(c3ccccc3)C(c3ccncc3)C2C(=O)N1c1ccc(Br)cc1 (configuration not stated)	1.8	3.0	15.1	-1.6	-14.3
O=P(Oc1ccccc1)(Oc1ccccc1)C(O)c1ccc(Cl)cc1 (configuration not stated)	140.2*	-0.3	8.8	-0.6	3.2
CC(C)(C)OC(=O)NCc1ccc(NC(=O)c2nc[nH]c2C(=O)NCCCCNC(=O)c2[nH]cnc2C(=O)Nc2ccc(CNC(=O)OC(C)(C)C)cc2)cc1	-0.6	-2.1	-4.4	-1.8	18.9
OCC12CO[C@@H]3c4ccccc4[C@H](OC1)N32 (some centres not stated)	44.9*	-0.1	0.3	-3.0	-9.2
C[C@@H]1CN([C@@H](C)CO)C(=O)c2cc(NC(=O)Nc3cccc4ccccc34)ccc2O[C@@H](C)CCCCO[C@@H]1CN(C)S(=O)(=O)c1ccccc1	.	-3.3	.	.	.
C[C@H]1CN([C@@H](C)CO)C(=O)c2cccc(NC(=O)Nc3ccc(C(F)(F)F)cc3)c2O[C@@H]1CN(C)Cc1ccncc1	.	-2.6	.	.	.
Oc1ccc(Cl)cc1/C=C/c1ccc2cccc(O)c2n1	160.0*	.	-21.7	-4.8	-19.0
CC(C)(C)OC(=O)NCc1ccc(NC(=O)c2nc[nH]c2C(=O)NCCCNC(=O)c2[nH]cnc2C(=O)Nc2ccc(CNC(=O)OC(C)(C)C)cc2)cc1	-1.7	-2.0	79.2*	-3.8	22.5
Cc1ccc(SCCNC(=S)Nc2ccc(C)c(C)c2)cc1	96.5*	-0.1	-2.1	-1.4	-0.4
Clc1ccc(CCNc2nc3ccccc3s2)cc1	217.4*	-1.0	2.3	-5.0	-22.3
COC(=O)COC(=O)c1ccccc1NC(=O)c1ccccc1	245.4*	.	-7.6	-4.1	-15.0
Cc1ccc(C(=O)C(C)OC(=O)C2CCN(c3ccc(C(F)(F)F)cn3)CC2)cc1 (configuration not stated)	0.7	.	55.0*	-2.2	-18.0
O=C1/C(=C\c2cc([N+](=O)[O-])ccc2O)SC(=S)N1Cc1ccc(Cl)cc1	-0.2	-11.2	-26.9	8.6*	-34.2
CCNC(=O)[C@@H]1[C@@H](CO)[C@@H]2Cn3c(ccc(-c4ccccc4)c3=O)[C@@H]2N1CC	.	0.1	.	.	.
Cc1ccc(C(=O)O)cc1-c1ccc(/C=C2\SC(=O)N(CC(=O)Nc3ccccc3)C2=O)o1	-1.8	-3.8	-4.1	17.5*	-16.3
O=C(COC(=O)Cc1ccccc1)Nc1ccc(SC(F)F)cc1	-1.0	.	-4.4	-1.8	-13.4
SMILES	PfHsp40 rescue	BioA inh	Yp Topo-I inh	FadD28 FP inh	PrP UTR inh
O=C(CN1CC(=O)Nc2ccccc21)Nc1ccc(F)c(F)c1	42.6*	.	0.5	-4.3	-15.1
C[C@H]1CN([C@@H](C)CO)C(=O)c2cc(NC(=O)Nc3ccc(F)cc3)ccc2O[C@@H]1CN(C)S(C)(=O)=O	.	-1.9	.	.	.
CCCCCCSc1ccc(-c2nc3cnccn3c2NCCCC)cc1	36.6*	-0.6	7.7	-5.1	-1.4
COc1ccc(NC(=O)N(C)C[C@H]2Oc3c(NC(=O)Nc4ccc5c(c4)OCO5)cccc3C(=O)N([C@@H](C)CO)C[C@H]2C)cc1	.	-1.8	.	.	.
COC(=O)C1=NNC2(c3ccc(Cl)cc3)C(=O)N(c3ccccc3)C(=O)C12 (configuration not stated)	-0.5	-1.9	-6.4	3.0	-7.2
O/N=C/c1cc(Br)ccc1OCc1ccc(F)cc1	-0.2	1.7	-8.7	-1.9	-37.5
O=c1[nH][nH]c2c(N=Cc3ccccc3O)ccc(F)c12	-1.3	0.5	-24.0	16.0*	-17.5
CCOC(=O)c1sc(NC(=O)Nc2ccc(Cl)cc2)cc1C	1.4	-0.6	-3.0	24.8*	-50.6
CC(=O)c1ccc(C(=O)N2CCCC(C(=O)c3cc(F)ccc3F)C2)s1 (configuration not stated)	-0.8	37.6	-4.3	-0.5	-38.6
COC[C@H]1OC(=O)c2coc3c2[C@@]1(C)C1=C(C3=O)[C@@H]2CCC(=O)[C@@]2(C)C[C@H]1OC(C)=O	122.8*	.	3.9	-6.9	14.8
COc1ccc2oc(=O)c(-c3csc(Nc4cccc(O)c4)n3)cc2c1	448.8*	-2.2	-30.8	-1.9	-84.8
CCOC(=O)c1c(-c2ccc(C)s2)csc1NC(=O)c1cccs1	-0.9	-2.3	-6.3	16.7*	-25.1
CC(=O)NC(c1ccc(Cl)cc1Cl)c1ccc2cccnc2c1O (configuration not stated)	444.6*	-1.4	2.9	-1.8	21.7
COc1ccc(NC(=O)N2C[C@H](O)COC[C@@H]3O[C@H](CC(=O)N4CCN(C)CC4)CC[C@H]32)cc1	.	-0.4	.	.	.
C[C@@H]1CN([C@H](C)CO)S(=O)(=O)c2ccc(C#Cc3ccncc3)cc2O[C@H]1CN(C)C	.	0.5	.	.	.
C[C@H]1CCCCO[C@H](CN(C)Cc2ccc(C(=O)O)cc2)[C@@H](C)CN([C@@H](C)CO)C(=O)c2cc(NS(=O)(=O)c3ccc(Cl)cc3)ccc2O1	.	0.3	.	.	.
CCCNC(=O)C[C@H]1CC[C@H]2[C@H](COc3ccc(NC(=O)Nc4ccccc4)cc3C(=O)N2C)O1	.	2.7	.	.	.
CC1(C)CCC[C@@]2(C)CC=C(C(=O)O)[C@@H]3C[C@]312	-0.8	-1.7	-3.2	9.1*	-10.6
O=C([C@H]1[C@H](CO)[C@H]2Cn3c(ccc(-c4ccc(F)cc4)c3=O)[C@H]2N1Cc1cocn1)N1CCOCC1	.	2.3	.	.	.
Cc1ccc(OCC(O)CN2C(=O)NC(C)(C)C2=O)cc1 (configuration not stated)	53.0*	0.1	-3.7	-1.6	-12.7
CCc1c(O)nc(SCC(=O)Nc2nc3ccccc3s2)n(-c2ccccc2)c1=O	0.9	-0.4	5.6	14.4*	-20.5
C[C@H](CO)N1C[C@H](C)[C@@H](CN(C)Cc2cncnc2)Oc2cc(-c3ccccc3F)ccc2S1(=O)=O	.	7.1	.	.	.
COc1cc2cccc(OC)c(=O)c2c(OC)c1OC	-1.3	1.2	-2.0	-0.9	13.5
